From PubChem BioAssay (NCATS)
Results filed as inconclusive are left out. Active and inactive are the calls of the source. Calls follow the shape of the dose curve; as a rule, active = well fitted inhibition curve with a large enough effect; inconclusive = small, poorly fitted or top-dose-only effect; inactive = flat fitted curve, though single readings scatter.

target: Calcium and integrin-binding protein 1 (Homo sapiens) (UniProt Q99828); assay: Primary qHTS for Identification of Calcium Integrin Binding Protein 1 (CIB1) Competitor (AID 1508620); settings: CIB1-GST / FITC-alphaIIb peptide fluorescence polarization; series mostly up to 114 µM; activity change, negative = inhibition: at the top concentration; also: top concentration of the series differs between compounds
Method in brief: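 Fluorescence polarization competition: GST-tagged CIB1 (1 uM final) preincubated with compound 15 min at room temperature, then FITC-labelled alphaIIb peptide (100 nM final) added. After 15 min at room temperature, polarization read at Ex 480/Em 540.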
% is scaled to controls: 0 for no effect and ±100 for the full control effect.

Calcium and integrin-binding protein 1 (Homo sapiens), sequence (Q99828 whole entry, looked up): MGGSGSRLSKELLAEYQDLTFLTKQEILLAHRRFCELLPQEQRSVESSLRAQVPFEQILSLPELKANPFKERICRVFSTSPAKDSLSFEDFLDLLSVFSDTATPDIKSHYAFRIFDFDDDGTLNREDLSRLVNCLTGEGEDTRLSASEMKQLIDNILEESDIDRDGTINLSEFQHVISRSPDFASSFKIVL

Row | Structure (SMILES) | activity change, negative = inhibition | Potency
1 | NC(=O)C1CCN(c2nc(-c3cccc(F)c3)cs2)CC1 | 3.29% (inactive) | –
2 | CCC(Nc1ncnc2ccc(-c3c(C)noc3C)cc12)c1ccccc1 (stereo not given) | 3.97% (inactive) | –
3 | Fc1cccc(Nc2nc(-c3ccncc3)nc3ccccc23)c1 | 9.62% (inactive) | –
4 | O=C(CCc1ccccc1)Nc1cccc([S+](=O)([O-])Nc2ccccc2F)c1 | 0.363% (inactive) | –
5 | Cc1ccc(NS(=O)(=O)c2ccc3c(c2)CCN(C(=O)C(F)(F)F)C3)cc1C | 2.89% (inactive) | –
6 | O=C1Cc2cc(S(=O)(=O)N3CCN(c4ccc(Cl)cc4)CC3)ccc2N1 | -2.71% [at 228 µM] (inactive) | –
7 | COc1ccccc1C1=Nn2c(COc3ccccc3)nnc2SC1 | – | inactive
8 | CCc1nnc(-c2cnn(C)c2N)n1CCCn1ccnc1 | -0.903% (inactive) | –
9 | COc1ccc(OC)c(-c2nnc3n2N=C(c2ccc(OC)c(OC)c2)CS3)c1 | -9.04% (inactive) | –
10 | COc1cc(F)c(S(=O)(=O)N2CCCN(S(=O)(=O)c3cccc(NC(C)=O)c3)CC2)c(F)c1 | -3.02% (inactive) | –
11 | O=[S+]([O-])(Nc1ccc(N2CCNCC2)cc1)c1ccc(NCc2cccc(Cl)c2O)cc1 | -17.2% (inactive) | –
12 | COc1ccc2c(c1)Oc1nc(-c3ccc(C)cc3)nc(SCC(=O)Nc3cccc(C(=O)O)c3)c1C2 | 0.615% (inactive) | –
13 | c1nc(NCCc2cnc[nH]2)c2cc(-c3ccoc3)ccc2n1 | 8.29% (inactive) | –
14 | COc1ccc(C2Nc3ccccc3C(=O)N2CCCN(C)C)cc1COc1ccc(NC(C)=O)cc1 (stereo not given) | -0.487% (inactive) | –
15 | N=c1c2c(ccn1CCCc1ccccc1)Oc1ccc3ccccc3c1C2c1ccccc1 (stereo not given) | 7.15% (inactive) | –
16 | COc1cc(O)c(C(CC(=O)N2CCCC(CN3CCCCC3)C2)c2ccc3c(c2)OCO3)c(OC)c1 (stereo not given) | 3.11% [at 228 µM] (inactive) | –
17 | O=S(=O)(c1ccc2c(c1)OCCO2)C1CCN(S(=O)(=O)c2c(F)cccc2F)CC1 | -1.55% (inactive) | –
18 | Cc1ccc(CNc2ccc(N3CCN(C(=O)OC(C)(C)C)CC3)cc2)cc1 | 0.537% (inactive) | –
19 | COc1cccc(NC(=O)C(OC(=O)CNC(=O)c2ccccc2)c2ccccc2)c1 (stereo not given) | -0.934% (inactive) | –
20 | Cc1noc(C)c1-c1ccc2ncnc(NC(C)c3ccco3)c2c1 (stereo not given) | -5.88% (inactive) | –

Row | Structure (SMILES) | activity change, negative = inhibition | Potency
21 | O=C1c2ccccc2C(=O)N1Cc1ccccc1 | -1.94% (inactive) | –
22 | Cn1c2cc(Br)sc2c2cnn(Cc3ccccc3F)c(=O)c21 | 1.15% (inactive) | –
23 | O=[N+]([O-])c1cc(C(F)(F)F)ccc1N1CCN(C(=S)Nc2cc(Cl)ccn2)CC1 | 2.33% (inactive) | –
24 | Cc1cc(NS(=O)(=O)CCNC(=O)Cc2ccc(Cl)c(Cl)c2)no1 | -3.59% (inactive) | –
25 | COc1cccc(CNc2ccc([S+](=O)([O-])Nc3ccccc3)cc2)c1Cl | 6.76% (inactive) | –
26 | COc1ccc(C2Nc3ccccc3C(=O)N2Cc2ccccc2)cc1COc1ccc(C#N)cc1 (stereo not given) | 4.59% (inactive) | –
27 | COc1cccc(C2c3c(ncn(-c4ccc(F)cc4)c3=N)Oc3ccc4ccccc4c32)c1 (stereo not given) | 6.17% (inactive) | –
28 | Cc1ccc(C(=O)Nc2ccc(N3CCOCC3)cc2)cc1 | -2.12% (inactive) | –
29 | C[C@H]1CN(S(=O)(=O)c2ccc3c(c2)OCCO3)CCN1S(=O)(=O)c1c(F)cccc1F | 0.806% (inactive) | –
30 | O=C1c2ccccc2NC(c2ccc(-c3cccc(F)c3)o2)N1O (stereo not given) | -8.38% (inactive) | –
31 | COC(=O)c1ccccc1S(=O)(=O)Nc1ccc(OC)cc1 | -6.02% (inactive) | –
32 | CCOC(=O)c1cccc(NC(=O)Nc2nnc(-c3ccncc3)s2)c1 | 4.82% (inactive) | –
33 | COC(=O)c1ccc(-c2c(NC(C)=O)sc3c2CCNC3)cc1 | -0.341% (inactive) | –
34 | Cc1ccc(CNc2nc(-c3ccccc3C(F)(F)F)nc3ccccc23)cc1 | 2.08% (inactive) | –
35 | COc1ccc(C2=Nn3c(nnc3-c3ccccc3C(F)(F)F)SC2)cc1OC1CCOC1 (stereo not given) | 3.73% (inactive) | –
36 | Cc1cc(C)nc(NC(=S)N2CCN(c3ccc4ccccc4n3)CC2)c1 | -3.3% (inactive) | –
37 | CCCCN(C)C(=O)Cn1nc(-c2cccc(C)c2)ccc1=O | -0.981% (inactive) | –
38 | COc1cccc(C2c3c(ncn(-c4ccccn4)c3=N)Oc3ccc4ccccc4c32)c1 (stereo not given) | 8.22% (inactive) | –
39 | COc1ccc(NC(=O)c2cccnc2)cc1S(=O)(=O)Nc1ccc(Br)cc1 | -0.452% (inactive) | –
40 | c1coc(CNc2nc(-c3cccs3)nc3ccccc23)c1 | 0.931% (inactive) | –
